High-throughput results deposited in PubChem by The Scripps Research Institute Molecular Screening Center.
The full list was thinned out, with hits kept by preference.
TTR transcr act: increases transthyretin transcription; activation, % at 16.7 µM; SH-SY5Y TTR promoter Gaussia luciferase, luminescence; 100% = recombinant luciferase protein wells; hit rate 1.3% among 92,000; AID 1117267;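 active = activation above the mean of all tested compounds plus 3 SD, cut at about 9.5% in these data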;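 note: cells exposed to compounds for one day before reading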
HuH7 TTR inh: HuH7 TTR transcription inhibition, counter-screen; shares compounds with TTR transcr act; hit rate 4% among 1,100; inhibition, % at 16.7 µM; HuH7 TTR promoter-Gaussia luciferase reporter, luminescence;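 active = average inhibition above the solvent-only control wells' mean plus 3 SD, cut at about 15% in these data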;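 note: inhibitors lower well luminescence so higher value means more inhibition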
TTR act confirm: confirmation of human transthyretin transcription activators; 1,100 tested, under 10 active; shares compounds with TTR transcr act; SHSY5Y TTR promoter Gaussia luciferase, luminescence; 100% = purified Lucia enzyme wells, no cells; activation, % at 16.7 µM;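 active = mean activation above a set limit taken from the earlier primary screen, cut at about 11% in these data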
Each line names hits and unclear results; the compound was inactive in the other large screens (follow-up assays come after a bar, where shown).

CC(C)CNS(=O)(=O)CC1NCc2cc3c(cc21)OCO3 (centres undefined)	none
CCCC[C@H](C(=O)N(C)c1cccc(OC)c1)[C@@H](O)c1ccc2ccccc2c1	none
Cc1cc(C(=O)OCC(=O)Nc2cccc(S(=O)(=O)N(C)C)c2)c2ccccc2n1	none
O=C(N/N=C/C=C/c1ccccc1)c1n[nH]c2c1CCC2	TTR transcr act 11 | HuH7 TTR inh inactive | TTR act confirm inactive
CC(=O)N(C)c1ccc(N=Nc2c(C)[nH]n(C(N)=S)c2=O)cc1	none
C/C=C\C=C/C(=O)Nc1cccc(C2=NOC3(C2)C[C@H](C(N)=O)N(C(=O)CC)C3)c1 (some centres undefined)	none
O=C(c1ccccc1)C1CCN(c2ncnc3sccc23)CC1	none
Cc1ccc(-c2nc3ccccc3nc2-c2ccccc2)cc1	none
COC(=O)[C@]12C[C@H](CC(=O)N3CCN(C(=O)c4ccco4)CC3)C(=O)N(Cc3ccc4c(c3)OCO4)C1=C[C@H](C(C)C)O[C@@H]2C1CC1	none
COc1ccccc1NC(=O)NNC(=O)c1cc2ccccc2cc1O	none
COc1ccc2c(C#CCCO)c(-c3ccc(S(C)(=O)=O)cc3)sc2c1	none
CC(C)(N[C@@H](Cc1c[nH]c2ccccc12)C(=O)NCC(c1ccccc1)c1ccccc1)C(=O)NC1CCCCC1	none
COC(=O)[C@]12C[C@H](CC(=O)NCc3ccc(OC)c(OC)c3)C(=O)N(CCc3ccc(OC)c(OC)c3)C1=C[C@H](C1CCCC1)O[C@@H]2C	none
O=C1NC(=O)N(Cc2ccccc2)CC1Br (centres undefined)	none
CCOC(=O)[C@@]12CCCC=C1N(CCc1ccc(Cl)cc1)C(=O)[C@H]2CC(=O)NCc1ccc(C)o1	none
COC(=O)[C@]12C[C@H](CC(=O)N3CCN(C(=O)c4ccco4)CC3)C(=O)N(Cc3ccco3)C1=C[C@H](COCc1ccccc1)O[C@@H]2C	none
Cc1cccc(C(=O)c2ccccc2C(=O)O)c1	TTR transcr act 11 | HuH7 TTR inh inactive | TTR act confirm inactive
O=c1nc(-c2ccccc2)nc(-c2ccccc2)[nH]1	none
COC(=O)[C@]12C[C@H](CC(=O)NCCc3ccccc3OC)C(=O)N(CCc3ccc(OC)c(OC)c3)C1=C[C@H](C(C)C)O[C@@H]2C1CC1	none
Cc1ccc(CN2CCCCC(NC(=O)Nc3cccc(F)c3)C2=O)cc1 (centres undefined)	none
COC(=O)c1cccc(Cn2ccc3ccc(-c4ccc5ccn(C(=O)c6ccccc6OC)c5c4)cc32)c1	none
COc1ccc(Oc2c(Cl)cnn(C3c4ccccc4-c4ccccc43)c2=O)cc1	none
O=C(CSc1oc(-c2ccco2)nc1S(=O)(=O)c1ccccc1)NCC1CCCO1 (centres undefined)	TTR transcr act 11.7 | HuH7 TTR inh inactive | TTR act confirm inactive
CC(=O)OCC(=O)Nc1c(C)cc(C)cc1C	TTR transcr act 9.9 | HuH7 TTR inh inactive | TTR act confirm inactive
COc1ccc(NC(=S)Nc2ccc(S(=O)(=O)N3CCCCC3)cc2)cc1	TTR transcr act 12.1 | HuH7 TTR inh inactive | TTR act confirm inactive
